In article PMC12136788:
Positions count from the first letter of the chain named. The full ranking holds about 5,800 sequences; the median of “enrichment r” is about 0.54, and the highest 2% start at about 16. The sample as a whole holds a higher share of the highest values than the screen did.

B1: chr11:214995:215097:+|3pUTR|ENSG00000177963|unk|total|mutant (ssRNA)
RNA: GGGAGUUCUACAGUCCGACGAUCCCUCCUUCCUACUGGUUCCGACUACACUUACAACAAGGAAAAUGCCCCUCGUGUGACCACCGAUUGAGAUUUAUACCACAUACCACACACCGCCACAGAAACAUCAUCUUGAAAUAAAGACAACAGAGGAUUGAGCAUCA
B2: chr5:157162449:157163658:-|CDS|ENSG00000170613|control|control|control (ssRNA)
RNA: GGGAGUUCUACAGUCCGACGAUCGGUCACAUCACAUGACAGAGAGGUAGAUAUCGUGGCUAAGAUGGUGGAGAAGCAAAACAUAGAGGCCAAAGUGGAGAAAGCCCAGGGUGGCCAGGAGCUGGAGAUGAUCAGUGGCACUAUCAACAGAGGAUUGAGCAUCA
B3: chr1:234405902:234406099:-|CDS|ENSG00000059588|control|control|control (ssRNA)
RNA: GGGAGUUCUACAGUCCGACGAUCCCUUAUAGUUGUGCUGCAGUGGUGUUUCAAUCACAAUUUUAGUGUUCGACUGUAUGCUUUAGUUGCUCUUAAGAAACUCUGGACUGUGUGUAAAGUGUUAAGUGUUGAAGAAUUUGAUGCCAACAGAGGAUUGAGCAUCA
B4: chr6:136278143:136278257:-|CDS|ENSG00000029363|unk|total|mutant (ssRNA)
RNA: GGGAGUUCUACAGUCCGACGAUCACAUCCGGUGAUAUUUGGCCUGGCCUUUCAGCUUAUGAUAACCGUCCCCGAUCACCCCACCGUCCUUCACCUAUUGCUACACCACCCCGUCAGAGUUCAUCUUGCUCUGAUGCUCCCAUGCAACAGAGGAUUGAGCAUCA
B5: chr1:15430058:15430159:+|3pUTR|ENSG00000142634|msi1|FALSE|unique (ssRNA)
RNA: GGGAGUUCUACAGUCCGACGAUCCCUGGAAGCUACGCGGACUUGCAGAGGUUUUAUUUUUUGGCCUUAGAAUCUGCAGAAAUUAGGAGGCACCGAGCCCAGCGCAGCAGCCUCGGACCCGGAUUGCGUUUGCCUUAGCGGAUACAACAGAGGAUUGAGCAUCA
B6: ENSG00000070961:be:win_4001|3pUTR|ENSG00000070961|bound_else_gene|NA|bound_elsewhere_windowed (ssRNA)
RNA: GGGAGUUCUACAGUCCGACGAUCAGUAAAACUGGGCAAGACAAAGAGCCCUGGAUCGUUGAAUUGAUAGUUUAAUUUCUGCUGUUGGCUGUUAAUAAUUUGGAUUAUUUAUGUUUAUAAAUGAUACAGAUCUGUUUACAAGGUCAACAGAGGAUUGAGCAUCA
B7: ENSG00000005810:stop:overlap|stop_codon|ENSG00000005810|stop_codon|NA|stop_codon (ssRNA)
RNA: GGGAGUUCUACAGUCCGACGAUCCACCCACUGGGGAAGAGUUUGCUCUGGGAUGUGGAGUGUGCAGAAAUGCCCACACUUUUUAGAACACGCAGAUCCUUUGUCUACAGAGAGAAAAAUUGCCUUCAUCCCCCAAGAGGAUGCCAACAGAGGAUUGAGCAUCA
B8: chr2:105361111:105361195:-|3pUTR|ENSG00000115641|msi1_unk|total|mutant (ssRNA)
RNA: GGGAGUUCUACAGUCCGACGAUCCUUUCUCACCCAGGCAAUCUUGCCUUCUGGUUUCUUCCAGCCACAUUGAGACUUUCUUCCCGUGCUUUUCAGUGAUACUCACGUUUGCUUAAACCCUUCCGUGCUUUGUGACCGUUCAGUCAACAGAGGAUUGAGCAUCA
B9: chr8:9779869:9779970:+|3pUTR|ENSG00000173273|msi1|FALSE|unique (ssRNA)
RNA: GGGAGUUCUACAGUCCGACGAUCGGAAUUUCUAGCUUUUCAAGCAGCAUAAGUAGAAUCAACAUUAGGAUGUUUUCAUGAAAUAGCAUCCUUAUACUUCUUUGAGCUUGAUGUUAGUGGCUAGACUGAUUUCCCUUUGCUCUCCAACAGAGGAUUGAGCAUCA
B10: chr11:62152232:62152344:+|3pUTR|ENSG00000149503|unk|FALSE|unique (ssRNA)
RNA: GGGAGUUCUACAGUCCGACGAUCUGCUCUGUAAAUAGUUGUUUUAAUUUAGCUGAAUGUUAGCAUUUUAGUCUUUGGCAUUUUAGCGUUUGGGAGGUAGAUUAAUAAAGUAUAUUCCUUCAAGCCUGCUGUUGAUACCAUGAACAACAGAGGAUUGAGCAUCA
B11: chrX:85861749:85861850:-|3pUTR|ENSG00000188419|msi1|total|mutant (ssRNA)
RNA: GGGAGUUCUACAGUCCGACGAUCCUAAUUUAAAAUUUCAGAAAAUGCUAUUAAAGAAUUUUGAUUCAAGUAUUUAAACUGUUCCGUUAUGCAUGCUUCUUAUUAACCGAAAAUGAUAAUACCAUUCCGUUCCGUGAUCAGUAUCAACAGAGGAUUGAGCAUCA
B12: ENSG00000198589:be:win_9701|3pUTR|ENSG00000198589|bound_else_gene|NA|bound_elsewhere_windowed (ssRNA)
RNA: GGGAGUUCUACAGUCCGACGAUCCAAGGAUUUGGAAUGAACAAUUCAGUUUGACAGAAAAAGCUGAAUAAAAUGGCAUCUGUAAUUGAAUUGUUGGAAAUGCCUUUUUUGCUCCUAAAUUUUAAACAUCAUUAAUAAAAUAAUCAACAGAGGAUUGAGCAUCA
B13: ENSG00000013293:stop:overlap|stop_codon|ENSG00000013293|stop_codon|NA|stop_codon (ssRNA)
RNA: GGGAGUUCUACAGUCCGACGAUCAACACAAACAGAACUCAGAGGCCCUGAUUGCAAAUGAUGAGUUAGAUUACUCUCCAGAGUAGGAGAAACACACAAGUGGGUAGAAAUGGUGAUGACUGAUUUUCAGUAACUUAACCUGUGCAACAGAGGAUUGAGCAUCA
B14: chr5:136976780:136976881:-|3pUTR|ENSG00000152377|msi1|total|mutant (ssRNA)
RNA: GGGAGUUCUACAGUCCGACGAUCCUUAAAUCCGCAUGUUCCAAUCCAGUCGGCAUUGCCUGAAUACAGCCGCAUCAUACCUACCGUUGGUCUCCGAUAAGAAAUGAACUACUUGAUACCGCAAAGUCCUUUGGCUUCGUAAAUCAACAGAGGAUUGAGCAUCA
B15: chrX:85861749:85861850:-|3pUTR|ENSG00000188419|msi1|FALSE|unique (ssRNA)
RNA: B11 RNA with C83U, C84A, C126U, C127A, C131U, C132A
B16: chr11:62152232:62152344:+|3pUTR|ENSG00000149503|unk|total|mutant (ssRNA)
RNA: GGGAGUUCUACAGUCCGACGAUCUGCUCUGUAAACCGUUGUUUUAAUUCCGCUGAAUGUCCGCAUUUCCGUCUUUGGCAUUUCCGCGUUUGGGAGGCCGAUUAAUAAAGUAUAUUCCUUCAAGCCUGCUGUUGAUACCAUGAACAACAGAGGAUUGAGCAUCA
B17: chr10:62094764:62094865:+|3pUTR|ENSG00000150347|msi1|FALSE|unique (ssRNA)
RNA: GGGAGUUCUACAGUCCGACGAUCGAUGAACUCCCCAACCCACUGUGCCCCUCCCGCAACACUACCAGUAGACUUUAGAACCAUAGUUAACUAAGUCUUUUACCUCUGAGAUACUUAAUUCUGGGAAAAUUGGUGACAAUUUUCCAACAGAGGAUUGAGCAUCA
B18: ENSG00000071054:stop:overlap|stop_codon|ENSG00000071054|stop_codon|NA|stop_codon (ssRNA)
RNA: GGGAGUUCUACAGUCCGACGAUCCUGGUGGCAGCAGUCAGGUUUAUUUCAUGACCUUAGGCAGGACUUCUCUUCUGAGCUGGUAGAAGCAGUGUGAUCCAGGGAUUACUGGCCUCCAGAGUCUUCAAGAUCCUGAGAACUUGGCAACAGAGGAUUGAGCAUCA
B19: ENSG00000070961:be:win_4401|3pUTR|ENSG00000070961|bound_else_gene|NA|bound_elsewhere_windowed (ssRNA)
RNA: GGGAGUUCUACAGUCCGACGAUCGUUAUGACAUCUGUCCUAAUUAGUUUCUUAAAUACAUUUACUACUUAAUGGUUUUGAAGCAACUGUUUAAUUUUUAAAAUUUUUGAAAACUUGCUAAUAACCUUUUGUUCAGAAUUUAGUCAACAGAGGAUUGAGCAUCA
B20: chr5:136976780:136976881:-|3pUTR|ENSG00000152377|msi1|FALSE|unique (ssRNA)
RNA: B14 RNA with C31U, C32A, C69U, C70A, C83U, C84A, C93U, C94A, C118U, C119A
B21: chr10:99876058:99876159:-|3pUTR|ENSG00000107554|msi1|FALSE|bound_elsewhere (ssRNA)
RNA: GGGAGUUCUACAGUCCGACGAUCUUGAGCCUAAUGGAAGACUGGAUGUCUUUCUUCUUCAUCCAAGCACCCUAAUGACUGUUUAGUUACAUCCAUAGAUGCAGACAACAUAACACCUGUGACUUACUUGAAUUGGGAUAAGCCCAACAGAGGAUUGAGCAUCA
B22: ENSG00000107021:stop:overlap|stop_codon|ENSG00000107021|stop_codon|NA|stop_codon (ssRNA)
RNA: GGGAGUUCUACAGUCCGACGAUCACCCCAUCACAGAUGUCUGCCAGAUCCUGCAGAAAGCCAAGGAGCUCCAAGACUCAAAGUAGCCCGGCGGCAAGAGGCCCAUGUUCCGGAGAGAAGCCUCCCGACCCUGUGCCCUGGCUCCAACAGAGGAUUGAGCAUCA

The binders below were run against MSI1 full-length (mouse, UniProt Q61474 1-362) (assay: nsRBNS (natural sequence RNA bind-n-seq); RBNS binding buffer (assumed for nsRBNS): 25 mM Tris pH 7.5, 150 mM KCl, 3 mM MgCl2, 0.01% Triton X-100, 500 ug/ml BSA, 20 U/ml SUPERase-In, 4 C; UNK is unkempt and MSI1 is Musashi-1; names of the RNAs are library labels; protein concentration not given here; high values mean tight binding).
Sequence of MSI1 full-length (Q61474 whole entry): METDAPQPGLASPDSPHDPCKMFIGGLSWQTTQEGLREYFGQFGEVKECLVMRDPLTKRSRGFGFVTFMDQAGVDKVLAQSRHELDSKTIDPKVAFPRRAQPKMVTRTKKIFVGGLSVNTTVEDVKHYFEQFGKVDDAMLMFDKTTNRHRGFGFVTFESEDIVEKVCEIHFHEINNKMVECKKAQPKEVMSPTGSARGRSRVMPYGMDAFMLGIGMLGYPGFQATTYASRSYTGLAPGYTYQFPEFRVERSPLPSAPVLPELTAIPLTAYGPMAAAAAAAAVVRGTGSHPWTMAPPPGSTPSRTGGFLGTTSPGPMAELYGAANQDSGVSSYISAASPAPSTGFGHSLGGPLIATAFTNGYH
In the case of B1, the binding signal is reported as 0.839 enrichment R.
B2 was tested, and the binding signal was 0.709 enrichment R.
In the case of B3, the binding signal is reported as 0.964 enrichment R.
B4 was tested, and the binding signal was 0.739 enrichment R.
B5 was tested, and the binding signal was 0.989 enrichment R.
Work on B6 yielded a binding signal of 0.47 enrichment R.
B7 gave a binding signal of 0.439 enrichment R.
B8 was tested, and the binding signal was 0.426 enrichment R.
Binder B9 has a binding signal of 0.275 enrichment R.
Work on B10 yielded a binding signal of 70 enrichment R.
B11 showed a binding signal of 0.789 enrichment R.
In the case of B12, the binding signal is reported as 0.605 enrichment R.
For B13, the binding signal was 18.5 enrichment R.
In the case of B14, the binding signal is reported as 0.478 enrichment R.
B15 showed a binding signal of 54.6 enrichment R.
With B16 the binding signal was 0.406 enrichment R.
B17 showed a binding signal of 12.5 enrichment R.
For B18, the binding signal was 0.605 enrichment R.
In the case of B19, the binding signal is reported as 3.8 enrichment R.
B20 was tested, and the binding signal was 71.2 enrichment R.
B21 showed a binding signal of 0.725 enrichment R.
B22 showed a binding signal of 0.38 enrichment R.
